From PubChem BioAssay (EPA / NIEHS)
Records with an inconclusive call do not appear. Active and inactive are the calls of the source. The calls were made as follows: active = hit-call score of the fitted dose curve at least 0.9, where 1 is the maximum; inconclusive = response in the unintended direction; inactive = score below 0.9.

Target: human Retinoid X Receptor beta (RXRb), RXRB (gene 6257) (UniProt P28702)
Test: ATG_RXRb_TRANS: Attagene TRANS-FACTORIAL HepG2 Assay for human Retinoid X Receptor beta (RXRb) (AID 2283013)
Procedure, shortened: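 After a 24 h incubation with test chemical, transfected HepG2 cells carrying NR-Gal4 fusions and GAL4-UAS reporter transcription units yield RNA whose reporter cDNA is FAM-labelled, HpaI-cut and sized by capillary electrophoresis; increases over DMSO are scored.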

human Retinoid X Receptor beta (RXRb), RXRB (gene 6257), sequence (P28702 whole entry, looked up): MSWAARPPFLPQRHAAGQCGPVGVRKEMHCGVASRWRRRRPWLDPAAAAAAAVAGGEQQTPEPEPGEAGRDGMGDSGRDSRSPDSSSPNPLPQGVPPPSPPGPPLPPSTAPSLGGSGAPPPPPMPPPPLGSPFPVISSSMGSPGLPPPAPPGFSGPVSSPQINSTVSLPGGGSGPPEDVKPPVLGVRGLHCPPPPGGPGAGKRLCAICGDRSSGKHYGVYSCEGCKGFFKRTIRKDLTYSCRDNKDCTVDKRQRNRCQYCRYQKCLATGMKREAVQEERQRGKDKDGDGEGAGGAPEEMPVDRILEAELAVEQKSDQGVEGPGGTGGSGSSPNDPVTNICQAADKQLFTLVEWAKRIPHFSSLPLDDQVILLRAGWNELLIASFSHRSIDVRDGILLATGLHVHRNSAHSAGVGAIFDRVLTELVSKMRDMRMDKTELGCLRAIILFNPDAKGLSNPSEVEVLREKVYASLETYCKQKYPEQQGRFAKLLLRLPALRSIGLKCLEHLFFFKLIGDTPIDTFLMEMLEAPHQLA

Structure (SMILES) | outcome | AC50
CC(C)(COC(=O)c1ccccc1)COC(=O)c1ccccc1 | inactive | –
c1ccc2sc(SN(C3CCCCC3)C3CCCCC3)nc2c1 | inactive | –
C[C@H]1C[C@@H]2[C@H]([C@@H](O)C[C@@]3(C)[C@H]2CC[C@]3(O)C(=O)CO)[C@@]2(C)C=CC(=O)C=C12 | inactive | –
CCN(CC)c1ccc(C(=C2C=CC(=[N+](CC)CC)C=C2)c2ccc(S(=O)(=O)O)cc2S(=O)(=O)[O-])cc1 | – | 100 µM (active)
CN(CCOc1ccc(CC2SC(=O)NC2=O)cc1)c1ccccn1 (configuration not stated) | inactive | –
O=C(O)c1cn(-c2ccc(F)cc2)c2cc(N3CCNCC3)c(F)cc2c1=O | inactive | –
OC1C(O)C(O)C(O)C(O)C1O (configuration not stated) | inactive | –
Cc1ccc(O)c(C(C)(C)C)c1 | – | 9 µM (active)
c1ccc2c(c1)c1cccc3ccc4cccc2c4c31 | – | 10.2 µM (active)
CC(=O)/C=C/C1=C(C)CCCC1(C)C | – | 80 µM (active)
Cc1cc(C2(c3cc(C)c(O)cc3C)OS(=O)(=O)c3ccccc32)c(C)cc1O | inactive | –
O=C(O)c1ccc([N+](=O)[O-])cc1 | inactive | –
CC1CCC(C(C)(C)O)CC1 (configuration not stated) | inactive | –
CC(C)c1ccc(C(C)C)cc1 | – | 66.5 µM (active)
CCCCCCCCCCCCCCCCCC(=O)OCC(CC)CCCC (configuration not stated) | inactive | –
Cc1ccc(C(=O)c2cc(O)c(O)c([N+](=O)[O-])c2)cc1 | inactive | –
OC1OC[C@@H](O)[C@H](O)[C@H]1O (some centres not stated) | inactive | –
CNC[C@H](O)c1cccc(O)c1 | – | 33.9 µM (active)
C#C[C@]1(O)CC[C@H]2[C@@H]3CCC4=Cc5oncc5C[C@]4(C)[C@H]3CC[C@@]21C | – | 154 µM (active)
Cc1ccc(C(=O)O)o1 | inactive | –
CC1CCC(C(C)CS)CC1S (configuration not stated) | – | 59.9 µM (active)

Target: human Thyroid Receptor alpha (THRa1), THRA (gene 7067) (UniProt P10827)
Test: ATG_THRa1_TRANS: Attagene TRANS-FACTORIAL HepG2 Assay for human Thyroid Receptor alpha (THRa1) (AID 2283014)
Procedure, shortened: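 Transcripts from GAL4-UAS-driven reporters, measured after 24 h compound exposure by RT-PCR plus capillary electrophoresis of 6-FAM-labeled fragments, were fitted for gain of signal relative to DMSO. Cells: transiently transfected HepG2 expressing NR-Gal4 chimeras.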

human Thyroid Receptor alpha (THRa1), THRA (gene 7067), sequence (P10827 whole entry, looked up): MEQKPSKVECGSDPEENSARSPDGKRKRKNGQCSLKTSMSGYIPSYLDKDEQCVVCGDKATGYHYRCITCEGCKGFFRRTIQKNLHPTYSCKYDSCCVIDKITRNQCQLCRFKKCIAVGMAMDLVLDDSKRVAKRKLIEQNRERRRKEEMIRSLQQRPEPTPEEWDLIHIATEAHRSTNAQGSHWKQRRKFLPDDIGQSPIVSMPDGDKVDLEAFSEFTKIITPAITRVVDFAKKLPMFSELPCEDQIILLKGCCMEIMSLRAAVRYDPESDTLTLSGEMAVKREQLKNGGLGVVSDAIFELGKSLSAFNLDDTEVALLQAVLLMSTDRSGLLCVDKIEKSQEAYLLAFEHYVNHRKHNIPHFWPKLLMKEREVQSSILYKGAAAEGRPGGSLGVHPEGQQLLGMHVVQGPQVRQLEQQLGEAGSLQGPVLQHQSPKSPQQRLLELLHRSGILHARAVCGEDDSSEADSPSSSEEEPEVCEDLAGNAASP

Structure (SMILES) | outcome | AC50
CC(C)(COC(=O)c1ccccc1)COC(=O)c1ccccc1 | inactive | –
O=C(O)COCCN1CCN(C(c2ccccc2)c2ccc(Cl)cc2)CC1 (configuration not stated) | inactive | –
c1ccc2sc(SN(C3CCCCC3)C3CCCCC3)nc2c1 | inactive | –
C[C@H]1C[C@@H]2[C@H]([C@@H](O)C[C@@]3(C)[C@H]2CC[C@]3(O)C(=O)CO)[C@@]2(C)C=CC(=O)C=C12 | inactive | –
CCN(CC)c1ccc(C(=C2C=CC(=[N+](CC)CC)C=C2)c2ccc(S(=O)(=O)O)cc2S(=O)(=O)[O-])cc1 | inactive | –
O=Cc1ccc(Cl)c([N+](=O)[O-])c1 | inactive | –
CN(CCOc1ccc(CC2SC(=O)NC2=O)cc1)c1ccccn1 (configuration not stated) | inactive | –
CC[C@]12CCCN3CCc4c(n(c5ccccc45)[C@@](O)(C(=O)OC)C1)[C@@H]32 | – | 28.5 µM (active)
C=C(C)C(=O)OCc1ccccc1 | inactive | –
CC(=O)Nc1ccc(C)cc1C | inactive | –
O=C(O)c1cn(-c2ccc(F)cc2)c2cc(N3CCNCC3)c(F)cc2c1=O | inactive | –
OC1C(O)C(O)C(O)C(O)C1O (configuration not stated) | inactive | –
c1cc(C(c2ccc(OCC3CO3)cc2)c2ccc(OCC3CO3)cc2)ccc1OCC1CO1 (configuration not stated) | inactive | –
c1ccc2c(c1)c1cccc3ccc4cccc2c4c31 | inactive | –
CC(=O)/C=C/C1=C(C)CCCC1(C)C | inactive | –
O=C(O)c1ccc([N+](=O)[O-])cc1 | inactive | –

Structure (SMILES) | outcome | AC50
CC1CCC(C(C)(C)O)CC1 (configuration not stated) | inactive | –
CC(C)c1ccc(C(C)C)cc1 | inactive | –
c1ccc(CCCc2ccccn2)cc1 | inactive | –
Cc1ccc(C=O)cc1 | inactive | –
Cc1ccc(C(=O)c2cc(O)c(O)c([N+](=O)[O-])c2)cc1 | inactive | –
CC(C)c1cccc(O)c1 | inactive | –
CNC[C@H](O)c1cccc(O)c1 | inactive | –
CCCCCCCCCCC(CO)CCCCCCCC (configuration not stated) | inactive | –
Nc1cc(Cl)c(O)c(Cl)c1 | inactive | –
Cc1ccc(C(C)C)cc1O | inactive | –
COC(C(=O)O)c1ccccc1 (configuration not stated) | – | 62.9 µM (active)
O=C1C(c2[nH]c3ccc(S(=O)(=O)O)cc3c2O)=Nc2ccc(S(=O)(=O)O)cc21 | inactive | –
OCc1cccnc1 | inactive | –
Cc1cccc(C)c1C | inactive | –
Cc1ccc(C(=O)O)o1 | inactive | –
